Yeast superoxide: yeast age-related superoxide inhibition as caloric restriction mimetic; S. cerevisiae aged cells, superoxide DHE fluorescence; hits give low values; 330,000 compounds, 0.18% hits; superoxide response (% of plate mean), % at 10 µM; AID 2690;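 active = superoxide response under a set limit, about three screen SD below normal, cut at about 65% in these data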;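 also: yeast aged for seven days with compound at 30 °C before DHE staining; 100% = average MFI of all compound-treated wells on the plate with controls excluded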
HIF activator: HIF pathway transcriptional activation. U2OS HRE-luciferase reporter, luminescence; normalized: DMSO 0%, desferrioxamine 100%. activation, % at 7.5 µM (by protocol). 300,000 compounds, 0.32% hits. AID 1910;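 active = mean activation of at least 10% of the iron chelator positive control signal, with at least half of replicates also reaching 10%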
HGIII-sPLA2 inh: Blocks human group III sPLA2 activity. 370,000 compounds, 0.56% hits. AID 743126. Q9NZ20. inhibition, % at 12.2 µM. QFRET BODIPY PC-A2 liposome hydrolysis, fluorescence;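 active = inhibition above mean plus 3 SD of compounds lying within the high and low control bounds, cut at about 19% in these data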;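 also: 0% = median of test compound wells and 100% = no enzyme DMSO wells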
PLCb3 inh: inhibitors of human phospholipase C beta3; 370,000 compounds, 0.18% hits; AID 720704; inhibition, % at 12.2 µM; Purified PLC-beta3, fluorogenic substrate, fluorescence; in the data active = inhibition above about 11%;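 also: 0% = median of compound wells on plate and 100% = full blocker control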
PLC-gamma1 inh: inhibitors of human phospholipase C gamma1 | purified PLC-gamma1, fluorogenic substrate, fluorescence | inhibition, % at 12.2 µM | 370,000 compounds, 0.84% hits
AHR act: activators of human aryl hydrocarbon receptor. AHR-responsive luciferase reporter cells, luminescence. AID 2796. 320,000 compounds, 2.5% hits. activation, % at 5 µM; in the data active = activation above about 47%;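 also: 0% = vehicle wells and 100% = reference agonist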
PLCg1 ctr: PLC-gamma1 inhibition, counter-screen for PLC-beta3 hits; shares compounds with PLC-gamma1 inh; purified PLC-gamma1, fluorogenic substrate, fluorescence; inhibition, % at 12.3 µM; 3,300 compounds, 3.1% hits; AID 743258
PLCb3 confirm: confirmation of human PLC-beta3 inhibitors | shares compounds with PLC-gamma1 inh | purified PLC-beta3, fluorogenic substrate fluorescence | inhibition, % at 12.3 µM | 3,300 compounds, 1% hits | AID 743261; in the data active = inhibition above about 11%
* hit, by the source's call. Sampled rows, rich in hits. Any-hit rate of the full collection: about 3.9%. Rule as the data show it, unless noted: active = inhibition above about 9.5%; inactive = the rest.

How did CC1=C(C)CC(C(=O)NNC(=O)c2ccccc2)C(C(=O)O)C1 (stereo not given) do in these assays?
Yeast superoxide: 89.4; HIF activator: 0.6; HGIII-sPLA2 inh: 12.4; PLCb3 inh: 9.9; PLC-gamma1 inh: 11.2*; AHR act: 5.0; PLCg1 ctr: -3.1; PLCb3 confirm: -0.4

How did CCN(CC)C(=O)c1ccc2nc(-c3ccccc3)c(-c3ccccc3)nc2c1 do in these assays?
Yeast superoxide: 109.7; HIF activator: -0.2; HGIII-sPLA2 inh: -9.9; PLCb3 inh: -69.2; PLC-gamma1 inh: -53.6; AHR act: -2.4

Results for Cc1ccc(-n2nc3c(=O)n(CC(=O)NCCc4ccccc4C)nc(C)c3c2C)cc1 ?
Yeast superoxide: 92.4; HIF activator: -0.1; HGIII-sPLA2 inh: -0.5; PLCb3 inh: -6.3; PLC-gamma1 inh: 1.6; AHR act: 1.2

What do the screens show for `COc1ccc(C(c2nnnn2Cc2ccccc2)N2CCN(C/C=C/c3ccccc3)CC2)cc1` (stereo not given)?
HGIII-sPLA2 inh: -14.2; PLCb3 inh: 1.3; PLC-gamma1 inh: 14.2*; PLCg1 ctr: -1.9; PLCb3 confirm: -0.6

What do the screens show for `NC(c1csc(Nc2ncccn2)n1)c1ccccc1Cl` (stereo not given)?
HGIII-sPLA2 inh: 7.8; PLCb3 inh: 10.5; PLC-gamma1 inh: 11.8*; PLCg1 ctr: -8.0; PLCb3 confirm: 0.2

How did CC1(C)CC(=O)C=C(Nc2ccccc2NC(=O)c2ccc(F)cc2F)C1 do in these assays?
HGIII-sPLA2 inh: -2.3; PLCb3 inh: -2.0; PLC-gamma1 inh: -1.1

What do the screens show for `Cc1cc(NC(=O)c2c(Br)cnn2C)no1`?
HIF activator: -0.9; HGIII-sPLA2 inh: -2.6; PLCb3 inh: -5.2; PLC-gamma1 inh: 1.0

How did CC(C)(C)OC(=O)N1CCC2CCN(S(C)(=O)=O)CC21 (stereo not given) do in these assays?
HGIII-sPLA2 inh: 7.1; PLCb3 inh: -2.1; PLC-gamma1 inh: -0.8

What do the screens show for `O=S(=O)(NC1CCCCC1N1CCOCC1)c1ccc(Cl)cc1` (stereo not given)?
Yeast superoxide: 96.5; HIF activator: -0.2; HGIII-sPLA2 inh: 1.4; PLCb3 inh: -2.8; PLC-gamma1 inh: 11.7*; AHR act: -1.1; PLCg1 ctr: -1.0; PLCb3 confirm: 0.6

Results for CC(=O)c1ccc(OC(C)C)c(CSC(=N)N)c1 ?
Yeast superoxide: 120.7; HIF activator: 0.3; HGIII-sPLA2 inh: 8.0; PLCb3 inh: 12.0*; PLC-gamma1 inh: 12.0*; AHR act: -2.5; PLCg1 ctr: -5.2; PLCb3 confirm: -0.4

How did COc1ccc(C(=O)N/N=C/c2sc3ccccc3c2O)cc1 do in these assays?
Yeast superoxide: 69.0; HIF activator: 0.3; AHR act: 23.9

How did Cc1[nH]c2ccccc2c1/C=N/NC(=S)NC(C)C do in these assays?
Yeast superoxide: 118.3; HIF activator: 0.9; HGIII-sPLA2 inh: -8.4; PLCb3 inh: -29.5; PLC-gamma1 inh: -19.5; AHR act: 1.2

Results for CC(C)Oc1ccc(/C(O)=C2/C(=O)C(=O)N(CCN3CCNCC3)C2c2cccc([N+](=O)[O-])c2)cc1 (stereo not given) ?
Yeast superoxide: 113.7; HIF activator: 1.1; HGIII-sPLA2 inh: 2.9; PLCb3 inh: -5.8; PLC-gamma1 inh: 0.2; AHR act: -2.2

What do the screens show for `CN(C)c1nc2c(c(=O)[nH]c(=O)n2C)n1Cc1ccccc1Br`?
Yeast superoxide: 89.6; HIF activator: 0.2; HGIII-sPLA2 inh: 0.5; PLCb3 inh: 10.6; PLC-gamma1 inh: 11.3*; AHR act: 2.0; PLCg1 ctr: -4.1; PLCb3 confirm: -1.6

How did CCC1CO/C(=C(\C(Cl)=C(Cl)Cl)[N+](=O)[O-])N1 (stereo not given) do in these assays?
Yeast superoxide: 100.3; HIF activator: 0.3; HGIII-sPLA2 inh: 8.2; PLCb3 inh: 8.3; PLC-gamma1 inh: 9.7*; AHR act: 0.7; PLCg1 ctr: 1.7; PLCb3 confirm: 8.7

Results for Cc1cc(NS(=O)(=O)c2ccc3c(c2)CCC(=O)N3)ccc1Cl ?
HGIII-sPLA2 inh: -19.9; PLCb3 inh: -3.2; PLC-gamma1 inh: -0.8

What do the screens show for `COC(=O)C1C(=O)N(S(=O)(=O)c2ccc([N+](=O)[O-])cc2)c2ccccc21` (stereo not given)?
HGIII-sPLA2 inh: -4.3; PLCb3 inh: 3.4; PLC-gamma1 inh: 0.7

Results for Cc1ccc(C(=O)CCc2ccc(N)cc2)cc1 ?
Yeast superoxide: 103.5; HIF activator: 0.9; HGIII-sPLA2 inh: 3.5; PLCb3 inh: -0.4; PLC-gamma1 inh: 1.2; AHR act: 8.6

Results for CCCCn1nc(C(=O)Nc2nc3c(s2)CCCC3)c2ccccc2c1=O ?
Yeast superoxide: 99.0; HIF activator: -0.1; HGIII-sPLA2 inh: 0.0; PLCb3 inh: -3.3; PLC-gamma1 inh: -4.1; AHR act: 5.1

How did Cc1ccc(C(=O)NNC(=O)c2ccccc2-n2cccc2)cc1 do in these assays?
Yeast superoxide: 116.8; HIF activator: -0.2; HGIII-sPLA2 inh: -3.8; PLCb3 inh: -0.5; PLC-gamma1 inh: 3.3; AHR act: 44.9

How did O=C(N[C@H](C(=O)N1CCC[C@H]1C(=O)NCCc1ccccc1Cl)C1CCCCC1)c1ccc(Cl)c(Cl)c1 do in these assays?
HGIII-sPLA2 inh: 4.3; PLCb3 inh: -1.9; PLC-gamma1 inh: 2.4

Results for Cc1nn2c(-c3ccccc3)nnc2c2ccccc12 ?
Yeast superoxide: 97.4; HGIII-sPLA2 inh: 0.6; PLCb3 inh: -11.8; PLC-gamma1 inh: -6.2; AHR act: 36.6

How did COc1ccc2[nH]c3c(=O)n4c(nc3c2c1)SCC4 do in these assays?
Yeast superoxide: 91.0; HIF activator: 0.0; HGIII-sPLA2 inh: 8.8; PLCb3 inh: -129.0; PLC-gamma1 inh: -108.2; AHR act: 11.4

How did C[C@H](O)[C@@H]1C(=O)N2CCc3c([nH]c4cccc(-c5ccccc5)c34)[C@@H]2C[C@@H]1N(C)C(=O)OCc1ccccc1 do in these assays?
HGIII-sPLA2 inh: -30.8; PLCb3 inh: -352.7; PLC-gamma1 inh: -262.3

How did Cn1c(=O)cc(C(=O)N/N=C/c2ccc(F)cc2)[nH]c1=O do in these assays?
Yeast superoxide: 107.0; HIF activator: 11.8*; HGIII-sPLA2 inh: 6.6; PLCb3 inh: -6.0; PLC-gamma1 inh: 9.6*; AHR act: -0.4; PLCg1 ctr: -5.2; PLCb3 confirm: -7.8

High-throughput results deposited in PubChem BioAssay by several laboratories.
